Results: the supplement of paper PMC10849652
About 7,900 targets were measured; listed, in parts, are those with a hit and a random draw of the rest. About 0.6% of all pairs of compound and target were hits. Unmarked numbers belong to inactive results.

What was measured:
Assay in all cases: log2 fold change, soluble protein after heating vs DMSO (PISA); higher = thermal stabilisation; K562 cells, 10 uM, 30 min; active = over 0.2 and 3.5 SD of the protein, either way, in both replicates (recomputed)
[1] = compound: CC[C@@H]1C(=O)N(C)c2cnc(Nc3ccc(C(=O)NC4CCN(C)CC4)cc3OC)nc2N1C1CCCC1
Procedure, shortened: (§1)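 Thermal stability values are relative to control samples and come from duplicates. They are expressed as log2 fold changes. For measurement, K562 cells (2×10^6 cells/mL) received 10 μM compound for 30 min, and aliquots were heated for 3 min over 48°C-58°C, pooled, and extracted at 4°C in PBS with 0.5% NP-40. Soluble protein, the supernatant after 21,000xg for 90 min, was quantified by TMTpro 16plex LC-MS/MS with equalised channel sums.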

[2] = compound: CC[C@@H]1C(=O)N(C)c2cnc(Nc3ccc(C(=O)N[C@H]4CC[C@H](N5CCN(CC6CC6)CC5)CC4)cc3OC)nc2N1C(C)C [volasertib]
Procedure, shortened: as §1

[3] = compound: CC[C@H](C)N1C=C(C2=C(C=C(C=C21)C3=CN=C(C=C3)N4CCNCC4)C(=O)NCC5=C(C=C(NC5=O)C)C)C
Procedure, shortened: as §1

[4] = compound: CC[C@H](C)[C@@H](C(=O)N[C@@H]([C@@H](C)O)C(=O)N[C@@H](CC(C)C)C(=O)[C@]1(CO1)C)NC(=O)[C@H]([C@@H](C)CC)N(C)C(=O)C [epoxomicin]
Procedure, shortened: as §1

[5] = compound: CCn1c(C(=O)N(C2CC2)C2CC2)cc2c3c(ncn3C)c(Nc3cc(C)n(C)n3)nc21
Procedure, shortened: as §1

[6] = compound: CCn1cc(-c2ccnc3[nH]c(-c4cccc(CN(C)C)c4)cc23)c(-c2ccc(NC(=O)N(C)C)cc2)n1
Procedure, shortened: as §1

[7] = compound: CN(C)CC(=O)Nc1ccc2[nH]c(=O)c3ccccc3c2c1
Procedure, shortened: as §1

[8] = compound: CN(CCOC1=CC=C(C=C1)C[C@H]2C(=O)NC(=O)S2)C3=CC=CC=N3 (racemic) [rosiglitazone]
Procedure, shortened: as §1

[9] = compound: CN1C2=C(C3=C1C(=O)N(N=C3)CC4=CC(=CC=C4)N)SC(=C2)S(=O)C
Procedure, shortened: as §1

[10] = compound: CN1CCC(CNc2ccc3ncc(-c4cccc(OC(F)(F)F)c4)n3n2)CC1
Procedure, shortened: as §1

UniProt Q9NYL2, sequence (Q9NYL2 whole entry, looked up): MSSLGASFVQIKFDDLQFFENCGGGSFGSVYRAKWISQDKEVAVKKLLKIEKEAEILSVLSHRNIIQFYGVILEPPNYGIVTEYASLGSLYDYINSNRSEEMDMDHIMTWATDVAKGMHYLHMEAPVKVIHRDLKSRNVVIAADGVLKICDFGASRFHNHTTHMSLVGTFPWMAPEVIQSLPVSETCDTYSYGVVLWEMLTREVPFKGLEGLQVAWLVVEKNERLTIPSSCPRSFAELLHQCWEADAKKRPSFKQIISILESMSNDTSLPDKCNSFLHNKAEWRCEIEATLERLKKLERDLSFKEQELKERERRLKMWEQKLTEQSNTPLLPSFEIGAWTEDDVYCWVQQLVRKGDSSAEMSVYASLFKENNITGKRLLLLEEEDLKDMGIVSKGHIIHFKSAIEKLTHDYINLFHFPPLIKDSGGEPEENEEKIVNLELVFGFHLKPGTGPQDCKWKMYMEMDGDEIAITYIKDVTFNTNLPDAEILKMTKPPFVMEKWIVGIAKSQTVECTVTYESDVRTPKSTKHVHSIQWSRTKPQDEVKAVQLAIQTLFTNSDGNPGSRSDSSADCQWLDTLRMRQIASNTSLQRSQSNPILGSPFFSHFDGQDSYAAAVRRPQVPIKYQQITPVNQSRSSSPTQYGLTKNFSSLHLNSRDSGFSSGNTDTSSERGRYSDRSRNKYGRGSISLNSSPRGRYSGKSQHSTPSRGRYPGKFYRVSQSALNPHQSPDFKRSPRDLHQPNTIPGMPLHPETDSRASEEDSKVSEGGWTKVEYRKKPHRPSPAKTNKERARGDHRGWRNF
UniProt Q8IWA4, sequence (Q8IWA4 whole entry, looked up): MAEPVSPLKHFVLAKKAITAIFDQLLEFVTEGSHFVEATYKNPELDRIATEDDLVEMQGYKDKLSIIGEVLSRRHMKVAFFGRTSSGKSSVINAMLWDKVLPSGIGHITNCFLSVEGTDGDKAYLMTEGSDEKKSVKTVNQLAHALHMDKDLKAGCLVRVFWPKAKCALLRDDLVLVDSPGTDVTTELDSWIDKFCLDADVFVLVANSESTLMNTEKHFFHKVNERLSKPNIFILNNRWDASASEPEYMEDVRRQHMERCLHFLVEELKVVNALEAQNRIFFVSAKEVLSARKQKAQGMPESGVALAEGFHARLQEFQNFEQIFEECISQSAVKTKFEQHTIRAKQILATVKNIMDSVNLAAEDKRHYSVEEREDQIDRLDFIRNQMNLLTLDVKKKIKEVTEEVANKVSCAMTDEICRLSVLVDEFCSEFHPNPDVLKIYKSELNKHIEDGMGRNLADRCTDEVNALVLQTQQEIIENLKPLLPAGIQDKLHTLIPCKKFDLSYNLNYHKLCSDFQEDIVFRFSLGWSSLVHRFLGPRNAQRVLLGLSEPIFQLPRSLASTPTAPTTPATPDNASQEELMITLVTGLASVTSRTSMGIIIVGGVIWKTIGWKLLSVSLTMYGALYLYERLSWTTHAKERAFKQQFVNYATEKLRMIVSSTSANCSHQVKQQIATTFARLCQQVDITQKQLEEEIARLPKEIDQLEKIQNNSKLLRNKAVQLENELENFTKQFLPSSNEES
UniProt Q96PC5, sequence (Q96PC5 whole entry, looked up): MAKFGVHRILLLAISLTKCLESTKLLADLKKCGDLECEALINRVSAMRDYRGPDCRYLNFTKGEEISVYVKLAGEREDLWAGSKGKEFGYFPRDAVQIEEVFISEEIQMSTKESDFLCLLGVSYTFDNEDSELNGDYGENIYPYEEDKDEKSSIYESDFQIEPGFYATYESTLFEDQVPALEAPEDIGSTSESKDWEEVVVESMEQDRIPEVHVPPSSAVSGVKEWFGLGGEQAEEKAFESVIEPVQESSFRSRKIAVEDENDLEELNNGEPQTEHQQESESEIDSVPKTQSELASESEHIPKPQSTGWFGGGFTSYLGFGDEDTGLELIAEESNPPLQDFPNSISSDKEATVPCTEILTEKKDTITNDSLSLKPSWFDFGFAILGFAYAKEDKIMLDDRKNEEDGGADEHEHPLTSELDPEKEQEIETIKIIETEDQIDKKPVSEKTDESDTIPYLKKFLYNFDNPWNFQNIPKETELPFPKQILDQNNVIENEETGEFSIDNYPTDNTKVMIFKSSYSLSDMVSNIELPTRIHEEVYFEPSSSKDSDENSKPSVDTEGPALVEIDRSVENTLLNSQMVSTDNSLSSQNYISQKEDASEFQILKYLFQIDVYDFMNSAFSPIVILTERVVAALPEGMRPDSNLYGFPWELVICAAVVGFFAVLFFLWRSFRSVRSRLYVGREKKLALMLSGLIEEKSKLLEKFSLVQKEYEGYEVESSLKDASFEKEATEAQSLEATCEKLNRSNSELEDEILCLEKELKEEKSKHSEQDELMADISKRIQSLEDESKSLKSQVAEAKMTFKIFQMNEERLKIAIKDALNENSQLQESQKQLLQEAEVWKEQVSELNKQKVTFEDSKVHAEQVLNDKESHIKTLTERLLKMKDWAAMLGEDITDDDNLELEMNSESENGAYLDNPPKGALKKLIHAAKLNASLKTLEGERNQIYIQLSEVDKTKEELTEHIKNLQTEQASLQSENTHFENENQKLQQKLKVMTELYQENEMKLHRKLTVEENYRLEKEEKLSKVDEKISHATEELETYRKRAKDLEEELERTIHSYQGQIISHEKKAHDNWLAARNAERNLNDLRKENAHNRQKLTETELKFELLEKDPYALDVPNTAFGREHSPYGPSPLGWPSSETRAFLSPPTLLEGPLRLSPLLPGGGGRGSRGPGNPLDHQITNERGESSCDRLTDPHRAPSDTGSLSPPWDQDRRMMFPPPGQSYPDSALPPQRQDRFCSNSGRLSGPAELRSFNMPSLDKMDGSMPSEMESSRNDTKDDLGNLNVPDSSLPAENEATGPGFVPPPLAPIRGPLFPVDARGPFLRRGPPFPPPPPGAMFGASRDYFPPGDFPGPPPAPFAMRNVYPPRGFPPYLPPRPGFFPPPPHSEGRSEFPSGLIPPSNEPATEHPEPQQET
UniProt A1L0T0, sequence (A1L0T0 whole entry, looked up): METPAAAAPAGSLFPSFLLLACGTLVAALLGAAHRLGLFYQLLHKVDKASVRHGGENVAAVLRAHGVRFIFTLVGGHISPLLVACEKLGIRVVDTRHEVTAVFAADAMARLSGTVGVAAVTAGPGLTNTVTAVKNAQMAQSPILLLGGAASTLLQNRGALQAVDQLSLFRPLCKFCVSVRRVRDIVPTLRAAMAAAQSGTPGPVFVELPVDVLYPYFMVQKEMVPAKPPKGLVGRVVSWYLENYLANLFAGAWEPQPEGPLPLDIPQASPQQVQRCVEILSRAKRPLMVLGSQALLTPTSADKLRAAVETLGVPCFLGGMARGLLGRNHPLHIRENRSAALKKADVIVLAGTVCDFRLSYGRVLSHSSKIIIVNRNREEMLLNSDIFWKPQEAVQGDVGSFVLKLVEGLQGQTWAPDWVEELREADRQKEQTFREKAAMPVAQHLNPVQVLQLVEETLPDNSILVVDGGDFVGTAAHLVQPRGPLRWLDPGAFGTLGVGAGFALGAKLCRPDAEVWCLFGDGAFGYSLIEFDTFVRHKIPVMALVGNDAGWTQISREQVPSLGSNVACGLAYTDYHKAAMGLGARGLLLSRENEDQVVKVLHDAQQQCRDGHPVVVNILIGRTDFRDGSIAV
UniProt O14880, sequence (O14880 whole entry, looked up): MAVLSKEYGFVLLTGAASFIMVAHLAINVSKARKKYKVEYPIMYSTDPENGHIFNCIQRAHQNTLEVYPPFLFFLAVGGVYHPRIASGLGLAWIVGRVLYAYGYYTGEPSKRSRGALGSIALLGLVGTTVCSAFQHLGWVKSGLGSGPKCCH
UniProt O95232, sequence (O95232 whole entry, looked up): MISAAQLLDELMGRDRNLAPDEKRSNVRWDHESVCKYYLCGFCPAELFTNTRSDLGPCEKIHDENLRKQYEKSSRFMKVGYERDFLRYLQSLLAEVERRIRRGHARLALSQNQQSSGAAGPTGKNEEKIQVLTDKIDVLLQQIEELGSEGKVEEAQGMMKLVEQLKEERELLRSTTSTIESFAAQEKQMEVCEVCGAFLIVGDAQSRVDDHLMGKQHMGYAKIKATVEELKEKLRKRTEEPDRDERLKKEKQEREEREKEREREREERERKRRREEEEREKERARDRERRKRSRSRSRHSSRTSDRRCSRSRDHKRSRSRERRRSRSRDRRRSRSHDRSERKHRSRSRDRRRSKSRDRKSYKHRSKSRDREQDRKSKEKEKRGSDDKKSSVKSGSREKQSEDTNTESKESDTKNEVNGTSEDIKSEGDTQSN
UniProt P36507, sequence (P36507 whole entry, looked up): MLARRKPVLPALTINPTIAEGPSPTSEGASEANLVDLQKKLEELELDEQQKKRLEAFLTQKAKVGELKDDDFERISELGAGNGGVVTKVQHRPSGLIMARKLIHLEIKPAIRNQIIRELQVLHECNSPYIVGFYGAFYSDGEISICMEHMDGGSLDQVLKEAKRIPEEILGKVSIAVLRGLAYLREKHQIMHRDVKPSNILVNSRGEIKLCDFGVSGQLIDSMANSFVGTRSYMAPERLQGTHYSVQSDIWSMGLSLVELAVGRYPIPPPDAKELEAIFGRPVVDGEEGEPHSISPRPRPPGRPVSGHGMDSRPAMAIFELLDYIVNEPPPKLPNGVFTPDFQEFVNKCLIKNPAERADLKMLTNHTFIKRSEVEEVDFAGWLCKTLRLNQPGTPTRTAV
UniProt Q9NQ29, sequence (Q9NQ29 whole entry, looked up): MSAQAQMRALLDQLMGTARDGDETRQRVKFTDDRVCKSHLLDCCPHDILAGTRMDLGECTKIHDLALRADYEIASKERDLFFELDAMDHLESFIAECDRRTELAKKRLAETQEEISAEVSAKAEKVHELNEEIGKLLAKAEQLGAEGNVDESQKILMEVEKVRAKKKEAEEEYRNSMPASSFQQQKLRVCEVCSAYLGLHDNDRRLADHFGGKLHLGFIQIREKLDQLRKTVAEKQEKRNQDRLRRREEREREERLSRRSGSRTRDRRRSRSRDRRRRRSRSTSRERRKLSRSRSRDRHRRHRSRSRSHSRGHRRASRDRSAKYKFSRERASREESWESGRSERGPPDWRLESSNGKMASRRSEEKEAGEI

| Target | log2 fold change [1] | log2 fold change [2] | log2 fold change [3] | log2 fold change [4] | log2 fold change [5] | log2 fold change [6] | log2 fold change [7] | log2 fold change [8] | log2 fold change [9] | log2 fold change [10] |
| --- | --- | --- | --- | --- | --- | --- | --- | --- | --- | --- |
| MFGE8 (UniProt Q08431) | 0.061 | 0.362 | -0.007 | -0.003 | 0.063 | -0.057 | -0.103 | -0.092 | 0.114 | 0.098 |
| ILF3 isoform 7 (UniProt Q12906) | 0.348 | 0.356 | -0.021 | -0.185 | -0.02 | 0.135 | -0.101 | -0.095 | 0.146 | 0.231 |
| MAPK8 isoform 3 (UniProt P45983) | -0.112 | -0.249 | 0.003 | 0.117 | -0.036 | 0.006 | 0.004 | 0.095 | 0.013 | -0.054 |
| LUC7L (UniProt Q9NQ29) | 0.006 | -0.005 | 0.005 | -0.052 | 0.048 | 0.01 | -0.043 | -0.003 | 0.108 | 0.052 |
| LUC7L3 (UniProt O95232) | -0.057 | -0.185 | 0.027 | 0.005 | -0.025 | 0 | -0.031 | 0.004 | -0.009 | -0.074 |
| ILVBL (UniProt A1L0T0) | 0.049 | 0.069 | -0.034 | 0.069 | 0.006 | 0.042 | 0.036 | -0.044 | -0.068 | 0.019 |
| LPIN1 isoform 7 (UniProt Q14693) | 0.06 | -0.002 | 0.063 | 0.098 | 0.011 | -0.045 | 0.012 | 0.055 | 0.008 | -0.016 |
| MAPKAPK3 (UniProt Q16644) | -0.084 | 0.036 | 0.003 | 0.064 | 0.048 | 0.016 | -0.015 | 0.004 | -0.14 | -0.049 |
| LRBA (UniProt P50851) | -0.05 | -0.221 (active) | 0.034 | 0.017 | 0 | -0.074 | 0.008 | 0.048 | -0.057 | -0.139 |
| KEAP1 (UniProt Q14145) | -0.026 | -0.357 (active) | -0.034 | -0.024 | -0.017 | 0.019 | 0.033 | 0.024 | 0.056 | 0.053 |
| MFSD5 isoform 2 (UniProt Q6N075) | 0.052 | 0.111 | -0.124 | 0.427 (active) | -0.012 | 0.028 | -0.092 | -0.032 | -0.056 | 0.14 |
| MAP2K2 (UniProt P36507) | -0.12 | 0.084 | 0.077 | 0.044 | -0.02 | -0.06 | 0.022 | 0.04 | -0.056 | -0.1 |
| LYN (UniProt P07948) | -0.016 | -0.023 | 0.033 | 0.039 | 0.037 | -0.095 | -0.024 | -0.009 | 0.144 | -0.03 |
| MAGOHB (UniProt Q96A72) | -0.046 | -0.096 | 0.014 | 0.007 | -0.041 | 0.003 | 0.013 | 0.017 | -0.039 | 0.023 |
| KCTD2 (UniProt Q14681) | 0.003 | 0.029 | -0.033 | -0.052 | 0.007 | -0.024 | -0.068 | -0.024 | 0.049 | -0.623 |
| KEL (UniProt P23276) | 0.195 | -0.085 | -0.085 | 0.063 | 0.033 | -0.013 | -0.007 | 0.024 | 0.018 | 0.088 |
| KIF21A isoform 4 (UniProt Q7Z4S6) | 0.073 | -0.019 | 0.038 | 0.066 | -0.037 | -0.121 | 0.013 | 0.033 | 0.054 | 0.076 |
| LEO1 (UniProt Q8WVC0) | -0.021 | -0.402 (active) | -0.013 | -0.001 | -0.007 | -0.051 | 0.121 | 0.006 | -0.033 | -0.048 |
| IK (UniProt Q13123) | -0.136 | -0.366 (active) | 0.02 | 0.125 | -0.053 | 0.069 | -0.034 | 0.02 | 0.145 | -0.035 |
| MIA2 (UniProt Q96PC5) | -0.039 | -0.29 (active) | 0.005 | 0.037 | -0.009 | 0.054 | 0.005 | 0.034 | 0.031 | 0.053 |
| LEMD3 (UniProt Q9Y2U8) | -0.096 | -0.324 (active) | -0.063 | 0.095 | -0.076 | 0.003 | 0.123 | -0.03 | -0.016 | -0.081 |
| LBR (UniProt Q14739) | -0.036 | 0.552 (active) | 0.051 | 0.022 | -0.012 | -0.071 | 0.056 | 0.086 | -0.026 | 0.099 |
| MGST3 (UniProt O14880) | -0.005 | 0.048 | -0.107 | -0.016 | 0.066 | -0.047 | -0.017 | -0.043 | -0.027 | 0.097 |
| LRPPRC (UniProt P42704) | -0.413 | -0.801 | 0.161 | 0.277 | -0.243 | 0.01 | 0.334 | 0.214 | 0.177 | -0.323 |
| MFN1 (UniProt Q8IWA4) | -0.099 | -0.136 | -0.056 | 0.079 | 0.015 | -0.024 | -0.025 | 0.32 | -0.045 | -0.295 (active) |
| MAP3K20 (UniProt Q9NYL2) | 0.038 | -0.026 | 0.08 | 0.008 | 0.011 | -0.016 | -0.02 | 0.035 | 0.126 | -0.12 |
| MAPK9 (UniProt P45984) | -0.055 | -0.087 | 0.006 | -0.005 | -0.004 | 0.03 | 0 | 0.04 | -0.038 | -0.071 |
| KLHL18 (UniProt O94889) | 0.075 | -0.178 | -0.123 | 0.36 (active) | -0.038 | -0.01 | -0.073 | -0.019 | 0 | 0.034 |
| KIF13A (UniProt Q9H1H9) | 0.007 | -0.041 | -0.003 | 0.004 | -0.05 | -0.068 | -0.026 | 0.068 | -0.012 | 0.039 |
| LARP4B (UniProt Q92615) | 0.025 | -0.15 | 0.061 | -0.037 | -0.052 | 0.073 | 0.034 | -0.02 | 0.096 | -0.218 |
